A short description of the experiment: NCI Yeast Anticancer Drug Screen. Data for the CLN2oe strain (AID 163).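 Also: 0% = growth of vehicle-only control cultures.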 As to conditions: S. cerevisiae CLN2oe strain, stronger effect = higher value. The procedure: Growth inhibition of yeast strains with defined genetic alterations is measured as a screen for potential anti-cancer activity. Selected strains with alterations in DNA damage repair or cell cycle control were exposed to compounds and growth inhibition was measured relative to vehicle treated controls. The strain used in this assay is CLN2oe

SMILES strings stand for the structures. The panel holds about 79,000 compounds, 15% with a hit somewhere; the sample as a whole holds those more often. A number with no mark means an inactive call. Calls of active or inactive are those of the source. Rule as the data show it: active = growth inhibition above about 70%; inactive = the rest. Starred links: 1 amine or outer side, 2 acyl side, 3 side chain; linkers in the order of their positions; H or OH if unused. Positions of bridges follow the written chain, without caps; N, C: chain ends. Non-standard residues stand in square brackets, D forms with d. Residues, ends and D or L forms follow the SMILES beside them. Chains are numbered I, II in the order given. Actinocin(9to1) = Cc1c2oc3c(C)ccc(C(=O)[*:1])c3nc-2c(C(=O)[*:2])c(N)c1=O; aThr = C[C@H](O)[C@H](N)C(=O)O; NMeV = CN[C@H](C(=O)O)C(C)C; Sar = CNCC(=O)O

As for `N#C/C(=C1C=C/C(=N\O)C(Cl)=C\1)c1ccccc1`, the growth inhibition reads like this: (at 1.2 µM) 2%; (at 3.7 µM) 3%; (at 11.0 µM) 6%; (at 33.0 µM) 15%; (at 100.0 µM) 13%.

Turning to `O=S(=O)(O)CC[S][Sn]([S]CCS(=O)(=O)O)([c]1ccccc1)[c]1ccccc1`, the growth inhibition is, setting by setting: (at 1.2 µM) 20%; (at 3.7 µM) 20%; (at 11.0 µM) 72% (active); (at 33.0 µM) 96% (active); (at 100.0 µM) 98% (active).

Consider `COc1cc(C(C)(C)C)cc(OC)c1C(O)(c1c(OC)cc(C(C)(C)C)cc1OC)c1c(OC)cc(C(C)(C)C)cc1OC`, for which the growth inhibition is 31% (at 1.2 µM); 45% (at 3.7 µM); 87% (active) (at 11.0 µM); 93% (active) (at 33.0 µM); 89% (active) (at 100.0 µM).

Consider `Cc1c2oc3c(C)ccc(C(=O)N[C@@H]4C(=O)N[C@H](C(C)C)C(=O)N5CCC[C@H]5C(=O)N(C)CC(=O)N(C)[C@@H](C(C)C)C(=O)O[C@H]4C)c3nc-2c(C(=O)N[C@@H]2C(=O)N[C@H](C(C)C)C(=O)N3CCC[C@H]3C(=O)N(C)CC(=O)N(C)[C@@H](C(C)C)C(=O)O[C@H]2C)c(N)c1=O` (I: [aThr][dV]P[Sar][NMeV] / II: [aThr][dV]P[Sar][NMeV]; ester I:1-I:C, II:1-II:C; linker I:N-II:N via Actinocin(9to1)), for which the growth inhibition is, setting by setting: (at 1.2 µM) 8%; (at 3.7 µM) 32%; (at 11.0 µM) 94% (active); (at 33.0 µM) 97% (active); (at 100.0 µM) 99% (active).

For `Cc1nc2ccc(NCCN(C)C)c3c(=O)c4ccccc4n1c23`, the growth inhibition is, setting by setting: (at 1.2 µM) 5%; (at 3.7 µM) 22%; (at 11.0 µM) 20%; (at 33.0 µM) -2%; (at 100.0 µM) 19%.

Consider `O=C(Cc1ccccc1F)NC1=C(Cl)C(=O)c2ccccc2C1=O`, for which the growth inhibition runs as follows: (at 1.2 µM) 1%; (at 3.7 µM) 18%; (at 11.0 µM) 19%; (at 33.0 µM) -1%; (at 100.0 µM) 27%.

For `Cc1ccc(P(c2ccc(C)cc2)c2ccc(C)cc2)cc1`, the growth inhibition reads like this: (at 1.2 µM) 8%; (at 3.7 µM) 4%; (at 11.0 µM) 4%; (at 33.0 µM) 10%; (at 100.0 µM) 18%.

In the case of `C[Si](C)(C)Cc1ccccc1C(=O)O`, the growth inhibition reads like this: (at 1.2 µM) 9%; (at 3.7 µM) 12%; (at 11.0 µM) 11%; (at 33.0 µM) 20%; (at 100.0 µM) 99% (active).

The values above are taken from PubChem BioAssay (NCI).
